Only some compounds are listed: those with a hit (about 7.9% of all), similar ones and a draw of the others.
HCMV inh: inhibitors of human cytomegalovirus. HFF cells, HCMV-luciferase reporter, 72 h; active compounds read low. activity change, negative = inhibition, % at 57.5 µM. 410,000 compounds, 4.5% hits. AID 1259415; in the data active means activity change below about -60%; inconclusive means no clear call, values can overlap the other calls; inactive means above about -39%
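Cell-based, HFFs, 1000 cells/well, 16 h 37C; cpds in DMSO + HCMV-luc, MOI 1 PFU/cell; 72 h 37C; OneGlo luminescence after 5 min RT; norm. to buffer vs Salinomycin 10uM.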
HCV inh: inhibitors of hepatitis C virus infection; Potency, µM (highest dose often 41.8 µM), inactives show top-dose activity change, negative = inhibition, most hits filed as inhibitors; Huh7.5.1 HCVcc-Cre infection, luciferase reporter, 44 h; 340,000 compounds, 3.4% hits; AID 651820; active means well fitted inhibition curve with a large enough effect; inconclusive means small, poorly fitted or top-dose-only effect, or another doubt; inactive means no such curve, though single readings can be large or run the other way; further: potency means the concentration at half of the fitted maximal effect
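HCVcc-Cre virus at an moi near 0.5 was added right after compound to cells cultured 4 h from seeding (1,000 cells/well). Luciferase activity was determined 44 h later, 15 min after substrate addition at RT.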
MARV entry inh: inhibitors of Marburg virus binding or cell entry; Marburg virus pseudotyped entry inhibition, cell reporter; Potency, µM (titrated, usually from 37.8 µM), for the others: top-dose activity change, negative = inhibition, usual class: inhibitors; 300,000 compounds, 1.8% hits; calls by dose curve; tested in HEK293 cells; further: potency means the concentration at half of the fitted maximal effect
FMDV antiviral: blocks foot and mouth disease virus | AID 1159524 | 410,000 compounds, 1.2% hits | FMDV antiviral cell-based qHTS | Potency, µM (titrated, usually from 57.9 µM), inactives show at the highest dose activity change, negative = inhibition, most hits filed as inhibitors; calls by dose curve; tested in HEK293T cells; further: read-out not given here; potency means the concentration at half of the fitted maximal effect; nearly all actives have a fitted effect of over 45% in size
Lassa entry inh: inhibitors of Lassa virus binding or cell entry; Potency, µM (doses to about 37.9 µM), without a hit: at the highest dose activity change, negative = inhibition, hits mostly inhibitors; AID 540256; Lassa virus pseudotype entry inhibition, cell reporter; 300,000 compounds, 1.2% hits; calls by dose curve; tested in HEK293 cells; further: potency means the concentration at half of the fitted maximal effect; nearly all actives have a fitted effect of over 50% in size
* = called active by the depositor; ? = inconclusive; · = not tested or not shown; + = active, no number; ! = repeats disagree; [ ] = remark or other dose. On the % scale 0 is the no-effect control and ±100 the full control effect.

SMILES	HCMV inh	HCV inh	MARV entry inh	FMDV antiviral	Lassa entry inh
CO[C@@H]1c2cc(F)ccc2C(=CCCOC(=O)CC=Cc2ccccc2)[C@H]1C	·	·	-24%[14.2 µM]	·	·
CCN1C(=O)CS/C1=N\S(=O)(=O)c1ccc(Cl)cc1	4	16%	0%[46.1 µM]	-15%	-5%
OC[C@@H]1CN(Cc2ccc(Cl)cc2)C[C@H](n2cnc3c(NC4CCC4)ncnc32)O1	-12	·	·	-18%	·
COc1cc(CNC(C)C)ccc1OCC(=O)Nc1cccc2ccccc12	-6	?	-16%	2%	4%
CC(=O)c1cccc(NC(=O)C2Cc3c(-c4ccco4)ccnc3O2)c1 (centres undefined)	-62*	·	·	-10%	·
CN(C)CCCC1Sc2ccccc2Sc2ccccc21 (centres undefined)	-8	16µM*	?	?	?
O=C(O)c1cccc(S(=O)(=O)Nc2ccccc2C(=O)NCCc2ccccc2)c1	60	-7%	?	16%	4%[46.1 µM]
Cn1c(=O)oc2ccc(S(=O)(=O)Nc3ccc(Cl)cc3[N+](=O)[O-])cc21	-62*	·	·	·	·
O=C(CSc1nnc(-c2cccs2)n1C1CC1)NCC1CCCO1 (centres undefined)	-21	8%	·	-14%	·
O=[N+]([O-])c1ccc(Cl)c2cccnc12	10	13%	?	-22%	-27%[46.1 µM]
C=CCc1ccc(OCCCCNC(C)CC)c(OC)c1 (centres undefined)	-21	8.9µM*	?	-8%	-13%
Cc1ccccc1OCC(=O)Nc1ccccc1C(=O)OCc1cc(=O)n2ccsc2n1	46	·	·	12%	?
OC(c1ccco1)c1nc(-c2cccs2)cs1 (centres undefined)	46	·	·	17%	·
CCc1cc2c(cc3c(=O)n(CC(=O)N4CCC(C)CC4)nc(CC)n32)s1	-38	·	6%[46.1 µM]	-4%	·
O=C(CCc1nnc2n(Cc3ccc(Cl)cc3)c(=O)c3ccccc3n12)NCCN1CCCC1	-14	3.5µM*	10µM*	5%	?
O=c1sc2ccccc2n1COc1ccccc1	-95*	20%	0%	25%	28%
O=C(Nc1ccc(Cl)cc1)c1cccc(N2C(=O)C3C4CCC(C4)C3C2=O)c1 (centres undefined)	?	?	?	32µM*	?
CCN(CCn1cccn1)C(=O)c1cccc(OC2CCN(S(C)(=O)=O)CC2)c1	5	-15%	-8%	5%	-8%
COc1ccc(/C=C/C(=O)c2ccc(NC3=NCCCS3)cc2)cc1OC	87	?	?	16µM*	-2%
COCCCNC(=O)Cc1c(C)c2c(cc(C)c3c(C(C)(C)C)coc32)oc1=O	-34	11µM*	·	-16%	·
Cc1noc(/C=C/c2ccco2)c1S(=O)(=O)N1CCC(C(=O)Nc2ccc(F)c(Cl)c2)CC1	-84*	·	0%[46.1 µM]	?	-12%[46.1 µM]
CC1=C[S+](=O)([O-])CC1SC1=NC2C=CC=CC2=N1 (centres undefined)	·	·	-15%	·	·
CC(=O)C1(C)CCC2C3C=C(C)C4=CC(=O)CCC4(C)C3CCC21C (centres undefined)	-14	?	11µM*	-8%	?
CCn1cc(Cl)c(C(=O)N2N=C(c3ccc4ccccc4c3)CC2c2ccccc2O)n1 (centres undefined)	2	?	?	-25%	?
COc1ccc(OCC(=O)Nc2ccc(S(=O)(=O)N3CCCCC3)cc2)cc1	23	-3%	5%	-2%	-5%
SMILES	HCMV inh	HCV inh	MARV entry inh	FMDV antiviral	Lassa entry inh
Clc1nc(Nc2ccc(N3CCOCC3)cc2)c2ccccc2n1	-72*	?	17%[46.1 µM]	?	-6%
O=C(NCc1cccc(Cl)c1)c1oc(=O)c2ccccc2c1-c1ccccc1	-69*	·	-13%[46.1 µM]	-12%	-16%[46.1 µM]
CC(C)C[C@@H]1COc2cccc(N3CCSCC3)c2S(=O)(=O)N1	16	·	·	-19%	·
O=C(C1CCN(C2CCN(Cc3ccc4c(c3)CCO4)CC2)CC1)N1CCCC1	-20	?	4.5µM*	-24%	-5%[46.1 µM]
Cc1ccccc1Nc1nc(N2CCOCC2)nc(N2CCOCC2)n1	+	-17%	6.3µM*	-26%	-29%[46.1 µM]
Cc1noc(C)c1NC(=O)N(C)C[C@H]1Oc2c(NC(=O)C3CCCCC3)cccc2C(=O)N([C@H](C)CO)C[C@@H]1C	-3	4µM*	·	38%	·
O=C(NCCc1c[nH]c2ccccc12)C(=O)NCC1OCCCN1S(=O)(=O)c1ccc(F)cc1 (centres undefined)	?	?	-35%	?	?
COc1ccc(NC(=O)C2CCCN(C(=O)c3ccc(Cl)cc3)C2)cc1Cl (centres undefined)	-73*	?	·	-11%	·
O=S(=O)(c1cccc(-c2csc(-c3ccccc3)n2)c1)N1CCOCC1	23	?	?	1%	-9%
Cn1ccnc1SCC(=O)c1ccc([N+](=O)[O-])cc1	-35	-10%	?	11%	1%
NS(=O)(=O)c1ccc(NC(=O)N2c3ccccc3Sc3ccccc32)cc1	-63*	-6%	-12%	·	?
O=C(Nc1ccccc1)N1CCc2scc[n+]2-c2ccccc21	-67*	?	4%	-8%	1%
CCOC(=O)c1c(C)c(C(=O)NCCc2ccc(OC)cc2)c(C)n1CC	-15	·	-26%[46.1 µM]	-17%	·
Cc1ccc(Cl)cc1N1CCN(C(=O)Cn2ncc3c([nH]c4ccccc43)c2=O)CC1	7	·	·	2%	11%[46.1 µM]
O=C(c1cccnc1)N1CC(=O)N2[C@@H](CO)[C@@H](c3ccc(Br)cc3)[C@@H]2C1	-12	·	·	·	·
COc1ccc(Nc2cc3c(cn2)cc(-c2cccc(C(F)(F)F)c2)n3C)c(OC)c1	-1	·	·	·	·
O=C(Cn1cnc2c(nnn2Cc2ccccc2F)c1=O)N1CCN(c2ccccc2)CC1	?	-3%	14%	·	15%
CC(=O)c1ccc(NC(=O)Cn2c(=O)cc(C)c3c(C)nn(-c4cccc(F)c4)c32)cc1	4	·	·	7%	-1%[46.1 µM]
O=C(COC(=O)c1cc(-c2ccccc2)nc2c(Cl)cccc12)c1ccc(F)cc1	-24	·	3%[46.1 µM]	0%	-25%[46.1 µM]
CCc1ccc(NC(=O)c2ccc3c(c2)C(=O)N(CCOC)C3Nc2ccc(CC)cc2)cc1 (centres undefined)	-90*	-19%	-1%	28%	26%
COCC(=O)Nc1cc(C(=O)N2CCN(c3ccccc3)C(=O)C2)cc2nc(-c3ccccc3)n(C)c12	·	·	·	0%	·
CC(C)Cc1nc2cc(NS(=O)(=O)N(C)C)cc(C(=O)N3CCN(c4ccccc4)CC3)c2n1C	·	·	·	10%	·
C(=NN1CCCCCC1)c1cccc2ccccc12	-20	12%	17%	44%	17%
O=C(COc1ccc(-c2nnco2)cc1)Nc1cc([N+](=O)[O-])ccc1F	-26	-9%	-13%[46.1 µM]	-3%	7%[46.1 µM]
COC(=O)[C@H]1C[C@H](OC(=O)NC2CC2)[C@@]2(O)CN(S(=O)(=O)c3ccc(C)cc3)CC2[C@H]1C(=O)OC (some centres undefined)	-21	·	·	0%	·
CC(=O)c1ccc(N2CCN(CC(O)COC(c3ccccc3)c3ccccc3)CC2)cc1 (centres undefined)	12	4µM*	?	-19%	0%[46.1 µM]
CCOc1ccc(NC(=O)Cn2c(=O)n(CC(=O)NCCc3ccccc3)c(=O)c3sccc32)cc1	?	·	-16%[46.1 µM]	-17%	3%[46.1 µM]

Assay outcomes as filed in PubChem.
